This is an account of results in PubChem BioAssay AID1851 (National Center for Advancing Translational Sciences (NCATS), 2009).

The structures appear in SMILES notation. Screen size: about 16,000 compounds; about 5,100 (32%) were called active. Not shown: some 25% with an inconclusive outcome. Some of the results follow. Values without a mark were called inactive. The call rests on the fitted dose curve; in most records, active means well fitted curve in the direction sought with a large enough effect; inconclusive means small, poorly fitted or top-dose-only effect, or effect the other way; inactive means no such curve, though single readings can be large or run the other way.
On the % scale 0 is the no-effect control and ±100 the full control effect.

Chain of Cytochrome P450 3A4 (Homo sapiens) (P08684 whole entry, looked up): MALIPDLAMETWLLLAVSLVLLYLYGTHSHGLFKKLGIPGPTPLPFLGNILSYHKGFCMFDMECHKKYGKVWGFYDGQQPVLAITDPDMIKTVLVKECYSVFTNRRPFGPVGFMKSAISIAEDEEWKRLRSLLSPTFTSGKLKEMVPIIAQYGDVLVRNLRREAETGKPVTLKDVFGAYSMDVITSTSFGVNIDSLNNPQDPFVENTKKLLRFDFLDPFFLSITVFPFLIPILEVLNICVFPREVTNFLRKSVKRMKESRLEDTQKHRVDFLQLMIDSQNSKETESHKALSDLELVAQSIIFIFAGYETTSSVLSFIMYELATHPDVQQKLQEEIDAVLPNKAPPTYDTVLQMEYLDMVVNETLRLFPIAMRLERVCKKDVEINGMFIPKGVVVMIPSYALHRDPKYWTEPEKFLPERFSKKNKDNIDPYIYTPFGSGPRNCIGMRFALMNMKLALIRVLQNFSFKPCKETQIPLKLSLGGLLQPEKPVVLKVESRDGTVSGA

The experiment has as its target Cytochrome P450 3A4 (Homo sapiens) (UniProt P08684). Description: Cytochrome panel assay with activity outcomes. The conditions noted are these: recombinant CYP, pro-luciferin dealkylation, luminescence, p450-cyp3a4; series mostly up to 57.1 µM.
As a reminder, the AC50 is the midpoint of the concentration-response curve, whichever way the signal moves. Consider `CC(C)(C)Cn1nc(-c2ccc(Cl)cc2)c2c(N)ncnc21`, for which the AC50 entry was “inactive”.
On to `CC1CCN(C(=O)CSc2nc3cccnc3n2C)CC1`, for which the AC50 entry was “inactive”.
For `CC(C)N=C(N)/N=C(\N)Nc1ccc(Cl)cc1`, the AC50 entry was “inactive”.
The same measure, in the same setting: the same measure for `CCOc1ccc(CCNC(=O)CCCN2C(=O)c3ccccc3C2=O)cc1OCC`: 7.08 µM (active).
As to `COCCNC(=O)c1cn(Cc2c(F)cccc2Cl)nn1`, the AC50 result is “inactive”.
On to `COc1ccccc1CN1CCCC2(CCNCC2)C1`, for which the AC50 entry is “inactive”.
Turning to `O=C(CSc1nc2ccccc2s1)Nc1nccs1`, the concentration at half-maximal activity (AC50) was 10 µM (active).
For `Nc1nc(C(=O)O)c(N=Nc2ccccc2)c(=O)[nH]1`, the activity, negative = inhibition was -12.5% [at 11.4 µM].
`COc1cccc(/C=N/NC(=O)C(=O)NCc2cccnc2)c1`: the activity, negative = inhibition is -8.44% [at 2.29 µM].
As to `COc1ccc(-n2nc3cc(C)c(NC(=S)NC(=O)c4ccccc4C)cc3n2)cc1`, the activity, negative = inhibition is -17.3% [at 11.4 µM].
As for `COc1ccccc1-c1nc(NCc2cccnc2)c2ccccc2n1`, the AC50 is 10 µM (active).
`COc1ccc(CCN2C(=NC(=O)CCC(=O)O)SC3CS(=O)(=O)CC32)cc1` (stereo not given): the AC50 entry is “inactive”.
Regarding `Nc1c(S(=O)(=O)c2ccccc2)c2nc3ccccc3nc2n1Cc1ccco1`, the AC50 was 3.98 µM (active).
On to `COc1cccc(Cn2c(=O)c(-c3cccc(C#N)c3)nc3cnc(OC)nc32)c1`, for which the half-maximal activity concentration (AC50) is 3.16 µM (active).
As to `O=C(O)C1(Nc2ccc(Cl)cc2)CCCC1`, the activity, negative = inhibition was -9.17% [at 11.4 µM].
Take `CCCCC#Cc1nc(NC)c2ncn([C@@H]3O[C@@H](CO)[C@H](O)[C@H]3O)c2n1`: the AC50 result is “inactive”.
Regarding `c1ccc(-c2nnc(SCCC3OCCCO3)o2)cc1`, the AC50 result was “inactive”.
Consider `O=c1c(-c2ccccc2)nc2cncnc2n1Cc1ccccc1Cl`, for which the AC50 result is “inactive”.
Turning to `c1ccc(CCc2cccnc2)nc1`, the activity, negative = inhibition was -27.8% [at 11.4 µM].
Turning to `O=C(Cc1ccccc1)NC(=S)Nc1cc(C(F)(F)F)ccc1Cl`, the activity, negative = inhibition was -7.93% [at 2.29 µM].
Still for that read-out and setting: the result for `Cn1c(=O)c2cn(-c3ccccc3)cc2n(C)c1=O` reads -2.19% [at 11.4 µM].
As for `COc1ccc(CCNC(=O)Cn2cnc3c2c(=O)n(C)c(=O)n3C)cc1OC`, the AC50 is 15.8 µM (active).
For the compound `CC(C)COCC1CC2(CC(C)(c3csc(N)n3)OC2=O)C(=O)O1` (stereo not given), the AC50 is 14.1 µM (active).
With `O=c1[nH]c2[nH]c(=S)[nH]c(=S)c2[nH]1`, the activity, negative = inhibition is -17.9% [at 11.4 µM].
As to `CS(=O)(=O)c1ccc([C@H](O)[C@H](CO)NC(=O)C(Cl)Cl)cc1`, the AC50 result was “inactive”.
On the same count and under the same terms, the same measure for `Cc1noc(C)c1-c1cc(N2CCN(C)CC2)ncn1`: “inactive”.
Same read-out and setting: the same measure for `COc1ccc(C(=O)N2CCC3(CC2)CN(C(=O)NC(C)C)C3)cc1`: “inactive”.
Take `CCCC(O)(CCC)C(=O)NN1CCCCC1`: the AC50 entry was “inactive”.
For `CS(=O)(=O)Nc1cccc(-c2ccc3ncnc(N4CCNCC4)c3c2)c1`, the AC50 was 15.8 µM (active).
With `CC(=O)N1CCC2(CC1)CN(C(=O)Nc1cccc(C#N)c1)C2`, the AC50 entry was “inactive”.
As to `Cc1ccc(S(=O)(=O)N(CC(=O)NCCC2=CCCCC2)Cc2ccccc2F)cc1`, the activity, negative = inhibition is -9.36% [at 2.29 µM].
Regarding `O=C(Oc1c(Br)cc(C(=S)N2CCOCC2)cc1Br)c1ccc(Cl)cc1`, the activity, negative = inhibition was -1.32% [at 2.29 µM].
For the compound `Cc1cc(C)c2cc(C#N)c(NCCOC(=O)c3ccccc3C)nc2c1`, the AC50 is 7.08 µM (active).
`NCC(=O)Nc1ccc(Cl)cc1C(=O)c1ccc[nH]1`: the activity, negative = inhibition was -21.6% [at 11.4 µM].
Regarding `Cc1cc(CC(=O)O)n(C)c1C(=O)c1ccc(Cl)cc1`, the activity, negative = inhibition is -11.7% [at 25.6 µM].
Still for that read-out and setting: the same measure for `O=C(O)Cc1c(O)ccc2ccccc12`: -10.5% [at 11.4 µM].
Regarding `O=C(O)CCC(=O)N1CCc2cc(S(=O)(=O)N3CCCCC3)ccc21`, the AC50 entry is “inactive”.
Regarding `CCn1c(CC(C)C)n[nH]c1=S`, the AC50 entry was “inactive”.
Turning to `CC(C)CN(C)c1nc(N)c(C(=O)N=C(N)N)nc1Cl`, the AC50 result is “inactive”.
In the case of `CCCCCCCCCCCCC/C=C\[C@@H](O)[C@@H](N)CO`, the AC50 result was “inactive”.
Regarding `COc1ccc(/C=N/n2c(-c3cccs3)n[nH]c2=S)cc1`, the AC50 is 8.91 µM (active).
Regarding `COc1ccc2cc3cc(C(=O)NCCN4CCN(c5ccccc5F)CC4)oc3nc2c1`, the concentration at half-maximal activity (AC50) was 14.1 µM (active).
Regarding `NS(=O)(=O)c1cc(C(=O)O)cc(N2CCCC2)c1Oc1ccccc1`, the AC50 result is “inactive”.
`O=c1c(-c2cccs2)nc2cnc(N3CCNCC3)nc2n1-c1ccccc1`: the AC50 is 25.1 µM (active).
Regarding `COc1ccccc1N1CCN(CCCCN2C(=O)CCC2=O)CC1`, the AC50 result was “inactive”.
Take `Cc1ccc(-n2c(-c3cc(C)n(C)n3)n[nH]c2=S)cc1`: the concentration at half-maximal activity (AC50) was 14.1 µM (active).
Same read-out and setting: the result for `O=C1Nc2ccc(F)cc2C12Nc1ccccc1-c1nnc(SCc3ccccc3F)nc1O2` (stereo not given) reads 15.8 µM (active).
On to `CC(C)NC[C@@H](O)c1ccc(O)c2ncccc12`, for which the activity, negative = inhibition was -1.42% [at 11.4 µM].
The same measure, in the same setting: the same measure for `CNC[C@@H](SC)c1ccc(O)c(O)c1`: -6.87% [at 11.4 µM].
As for `CC1=C(C(N)=O)C(c2ccccc2)n2nc(-c3ccncc3)nc2N1` (stereo not given), the AC50 was 11.2 µM (active).
On to `Fc1ccccc1OCCCCSc1ncccn1`, for which the AC50 entry is “inactive”.
As for `Cc1cc(=O)oc(C)c1C(=O)N1CCCCC1`, the AC50 entry was “inactive”.
The same measure, in the same setting: the same measure for `Cc1ccc(CS(=O)(=O)CCC(=O)NCCCN2CCCC2=O)cc1`: “inactive”; for `CCCC[C@@H]1C[C@H]1C(NC(=O)c1cccs1)c1ccccc1C(F)(F)F` (stereo not given in full): 3.16 µM (active).
`COc1cc(/C=N/NC(N)=O)c(Br)cc1OCC(=O)Nc1ccccc1C`: the AC50 was 3.55 µM (active).
In the case of `Cc1ccc(NC(=O)c2cc(Cl)nc3ccccc23)cc1`, the AC50 was 10 µM (active).
As for `O=C(O)CCC(=O)c1ccc(Cl)cc1`, the activity, negative = inhibition is 1.22% [at 11.4 µM].
Consider `Cc1noc(C)c1C(=O)N1CCC[C@@]2(CCN(c3ncccn3)C2)C1`, for which the AC50 result is “inactive”.
In the case of `COc1ccc(C(=O)NC2CCN(C(=S)Nc3cccc(C)c3)CC2)cc1`, the AC50 is 15.8 µM (active).
For the compound `CC(=O)Nc1ccnc(-c2cccnc2)n1`, the AC50 result was “inactive”.
Consider `Cc1cccc(CNc2cc(-c3ccccc3Cl)ncn2)c1`, for which the AC50 is 15.8 µM (active).
Turning to `C=CCOc1c(Br)cc(CNc2ccc(NC(=O)C(C)C)c(OC)c2)cc1OC`, the AC50 was 3.55 µM (active).
`O=C(COC(=O)c1cnccn1)NCc1ccccc1`: the activity, negative = inhibition was -20.5% [at 11.4 µM].
Turning to `C(/C=C/c1ccco1)=N/N1CCN(c2ccccc2)CC1`, the AC50 entry was “inactive”.
Turning to `O=S(=O)(c1ccccc1)N1CCC2(CCCN(C(c3ccccc3)c3ccccc3)C2)CC1`, the AC50 is 2 µM (active).
Regarding `CCCCCCCNS(=O)(=O)c1cccc2c(Cl)cccc12`, the AC50 was 7.94 µM (active).
Regarding `Cc1cc(C2C(C#N)=C(N)OC3=C2C(=O)CC(C)(C)C3)c(C)s1` (stereo not given), the AC50 is 3.55 µM (active).
Regarding `COc1ccc2nc(N)sc2c1`, the AC50 result was “inactive”.
As for `Cc1noc(C)c1C(=O)N1CCC2(CCN(Cc3nccs3)CC2)CC1`, the AC50 result is “inactive”.
For `O=C(O)CCC(=O)N1CCC[C@H]1C(=O)O`, the AC50 result is “inactive”.
On to `O=c1ncn(-c2ccccc2F)c2ncccc12`, for which the activity, negative = inhibition is 14.6% [at 2.29 µM].
For the compound `Cc1ccc2cc(CCNC(=O)c3ccc(Br)o3)c(=O)[nH]c2c1`, the AC50 was 14.1 µM (active).
In the case of `CCCc1nnc(SCC(=O)N2CCCCC2C)n1CC1CCCO1` (stereo not given), the AC50 is 12.6 µM (active).
Still for that read-out and setting: the same measure for `C[C@@]12CC3CC(N)(C1)C[C@@](C)(C3)C2`: “inactive”.
`CCC(C)N1C(=O)C2C(C(=O)Nc3cccc(OC)c3)C3C=CC2(O3)C1C(=O)NC1CCCCC1C` (stereo not given): the AC50 was 15.8 µM (active).
For `COc1cccc(-c2cncnc2NCCc2cnc[nH]2)c1`, the AC50 is 0.631 µM (active).
Regarding `Cc1cccc(CNc2ncnc3ccc(-c4ccc(C(=O)N(C)C)cc4)cc23)c1`, the concentration at half-maximal activity (AC50) is 2 µM (active).
On to `Nc1nc(-c2ccccc2)c(-c2ccccc2)c(-c2nc(N)nc(-c3ccccc3)c2-c2ccccc2)n1`, for which the activity, negative = inhibition was 4.04% [at 11.4 µM].
As to `COc1ccc(C(=O)NCc2ccc(-c3nc4ccccc4s3)cc2)cc1`, the AC50 was 2.51 µM (active).
`Cc1ccc(C(C(=O)NC2CCCCC2)N2CCN(C(=O)c3ccco3)CC2)cc1` (stereo not given): the activity, negative = inhibition is -19.6% [at 2.29 µM].
With `Cc1ccc(OCC(O)Cn2c3ccccc3c3ccccc32)cc1` (stereo not given), the concentration at half-maximal activity (AC50) was 17.8 µM (active).
`CCN(CC(=O)Nc1ccc(N2CCOCC2)cc1)Cc1nc2ccccc2c(=O)[nH]1`: the AC50 entry was “inactive”.
Take `Cc1ccc(-n2nnnc2-c2cnc3ccc(Cl)cc3c2-c2ccccc2)cc1`: the AC50 is 5.62 µM (active).
Take `CCOC(=O)C1CCN(Cc2cnc(Oc3ccc(OC)cc3)s2)CC1`: the AC50 entry is “inactive”.
Regarding `COC(=O)N1CCC[C@@]2(CCN(c3ccccn3)C2)C1`, the AC50 entry was “inactive”.
Consider `O=C(NCC1CCCO1)C1c2ccccc2C(=O)N1Cc1ccc2c(c1)OCO2` (stereo not given), for which the AC50 was 1.41 µM (active).
Take `NCCOB(c1ccccc1)c1ccccc1`: the AC50 was 12.6 µM (active).
Still for that read-out and setting: the same measure for `NC(=O)N[C@H]1NC(=O)NC1=O`: “inactive”.
In the case of `COC(=O)N1CCC2(CCCN(C(=O)Nc3ccccc3)C2)CC1`, the AC50 entry was “inactive”.
Regarding `CCOC(=O)/C(C#N)=C1/C=CN(C)C=N1`, the AC50 entry was “inactive”.
Still for that read-out and setting: the result for `CC1=C(C(=O)NCCN2CCN(C)CC2)C2(CCC(C)CC2)OC1=O` (stereo not given) reads “inactive”; that for `Cn1c(/C(C#N)=C(\O)c2ccc(S(=O)(=O)N3CCCCC3)cc2)nc2ccccc21`, 14.1 µM (active); that for `CC(C)NC[C@H](O)COc1cccc2ccccc12`, “inactive”.
In the case of `CCCc1nnc(NC(=O)c2cccs2)s1`, the AC50 result is “inactive”.
Turning to `CCc1cc2c(nc1CC)CCN(CC/C(C)=N/O[C@@H]1O[C@H](COC(C)=O)[C@H](OC(C)=O)[C@H](OC(C)=O)[C@H]1OC(C)=O)C2`, the activity, negative = inhibition is -28.1% [at 11.4 µM].
Take `CC(C)[C@H]1C(=O)C(C(N)=O)=C(O)[C@]2(O)C(=O)C3=C(O)c4c(O)ccc(N(C)C)c4C[C@H]3C[C@@H]12`: the AC50 result is “inactive”.
As to `CC(C)n1cc(/C=C2/SC(=O)N(CC(=O)Nc3ccc4c(c3)OCO4)C2=O)c2ccccc21`, the AC50 was 0.316 µM (active).
Turning to `O=C(NCc1ccccc1Cl)c1cnccn1`, the AC50 was 1 µM (active).
For the compound `C=CCn1c(SCC(=O)Nc2ncc(Cc3ccc(Br)cc3)s2)nnc1-c1ccncc1`, the AC50 is 1.41 µM (active).
The same measure, in the same setting: the result for `CCCCC(C=O)NC(=O)C(CC(C)C)NC(=O)OCc1ccccc1` (stereo not given) reads 15.8 µM (active).
